# High-throughput results from PubChem.
# A selection: hits, their analogues and other compounds. The true share with any hit is near 1.7%.
# PfHsp40 yeast – rescue of yeast from PfHsp40 toxicity, primary screen, S. cerevisiae, ATP luminescence. 340,000 compounds, 0.68% hits. S. cerevisiae expressing PfHsp40, growth rescue. growth rescue, % at 12.5 µM; in the data active means growth rescue above about 28%, passing the limit was not always enough;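 further: yeast W303a lacking pdr1 and pdr3 grown in galactose medium; growth measured after three days at 30 °C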
# BJeLR viability – MLPCN primary cell-based screen for lethality selective to Ras in HRASV12 cells. AID 1554, 2009. BJeLR (HRASV12) viability, CellTiter-Glo ATP luminescence, 48 h. inhibition, % (test concentration not listed). 300,000 compounds, 0.17% hits; in the data active means inhibition above about 50%
# Vc quorum ag – inducers of Vibrio cholerae quorum light production without autoinducers, primary screen, BH1578 luxS cqsA deficient, single point. V. cholerae BH1578 lux reporter, luminescence, 6 h. activation, % at 18.7 µM. 350,000 compounds, 0.16% hits; in the data active means activation mostly above about 9.7%, no sharp cut-off
# DUSP3 inh – VHR1 phosphatase inhibitors, primary screen, biochemical, absorbance, uHTS; Dual specificity protein phosphatase 3 (Homo sapiens), P51452; recombinant VHR phosphatase, pNPP absorbance; inhibition, % at 13.3 µM; 290,000 compounds, 0.52% hits; in the data active means inhibition above about 50%
# Target sequence (P51452 whole entry, looked up): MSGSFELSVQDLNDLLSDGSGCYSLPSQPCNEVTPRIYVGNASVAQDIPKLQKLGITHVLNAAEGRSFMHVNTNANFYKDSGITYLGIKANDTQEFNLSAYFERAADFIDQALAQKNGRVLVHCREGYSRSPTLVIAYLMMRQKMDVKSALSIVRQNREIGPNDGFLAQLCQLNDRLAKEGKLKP
# MazEF act – activators of E. coli MazEF toxin-antitoxin RNase, primary screen, biochemical, fluorescence, uHTS; Endoribonuclease toxin MazF (Escherichia coli (strain K12)), P0AE70; FAM/BHQ RNA-DNA oligo cleavage fluorescence, 5 h; activation, % at 20 µM; 350,000 compounds, 0.32% hits; AID 504720, 2011; in the data active means activation above about 50%
# Target sequence (P0AE70 whole entry, looked up): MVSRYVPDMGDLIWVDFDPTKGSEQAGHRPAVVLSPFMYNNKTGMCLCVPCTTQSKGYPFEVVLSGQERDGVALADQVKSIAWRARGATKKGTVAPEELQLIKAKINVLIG
# 3CLpro inhibitor – SARS-CoV 3CLpro protease inhibitors, primary screen, biochemical, quenched FRET; Replicase polyprotein 1ab (Severe acute respiratory syndrome coronavirus), P0C6X7; recombinant SARS-CoV 3CLpro, quenched FRET peptide cleavage; inhibition, % at 6 µM; 290,000 compounds, 0.14% hits; in the data active means inhibition above about 12%
# Numbers stand for hits; – = inactive; · = not tested or not shown; + = active, no number.
SMILES,PfHsp40 yeast,BJeLR viability,Vc quorum ag,DUSP3 inh,MazEF act,3CLpro inhibitor
COc1ccc(C2Nc3cccc4cccc(c34)N2)cc1,–,–,–,–,–,–
COc1ccc(OCCSc2nnc(CC(=O)Nc3cccc(Cl)c3Cl)n2C)cc1,–,–,–,–,–,–
O=C(/C=C/c1ccco1)c1cccc([N+](=O)[O-])c1,27,·,·,·,–,·
O=S(=O)(O)c1cccc2c(N=Nc3ccc(O)c4ncccc34)cccc12,94,–,–,·,–,–
COc1ccc(CCNC(=O)Nc2ccc3c(c2)c(=O)n(C)n3CC=C(C)C)cc1OC,·,·,–,·,·,·
CC(C)C(NC(=O)c1ccc(F)cc1)C(=O)N1CCN(C(=O)c2ccco2)CC1 (configuration not stated),–,·,–,·,–,·
COc1ccc(/C=c2\s/c(=C/C(=O)c3ccc(C)cc3)[nH]c2=O)c(OC)c1,–,–,–,–,+,–
Cc1cc([N+](=O)[O-])ccc1-c1ccc(C2Nc3ccccc3C(=O)N2O)o1 (configuration not stated),168,–,–,–,–,–
CC(C)(C)c1nnc(N/N=C/c2cc(Br)ccc2O)n(N)c1=O,–,85.4,–,–,–,–
O=C(COC(=O)/C=C/c1cccc(F)c1)NC1CCCCCC1,–,·,–,·,–,·
Cc1ccc(C2C3CN(C(C)C)CC=C3C(C#N)=C(N)C2(C#N)C#N)cc1 (configuration not stated),–,–,–,–,156,·
O=C1CCCN1CCC1CCN(C(=S)Nc2ccc(F)cc2)CC1,98.9,–,·,–,–,–
Cc1ccc2cc3c(N)c4c(C)ccc(C)c4nc3nc2c1,–,–,–,–,55,–
CCOc1ccccc1N1CCN(C(=O)c2ccccc2)CC1,–,–,–,–,–,–
CCOC(=O)c1c(-c2ccccc2)nc2cc(C)ccn12,–,–,–,–,–,–
Cn1c(=O)c2cc(NC(=S)NC3CC3)ccc2n1Cc1cccc(C(F)(F)F)c1,·,·,–,·,·,·
O=C(N/N=C/c1ccc([N+](=O)[O-])o1)c1cc2ccccc2o1,–,67.6,–,–,–,–
O=[N+]([O-])c1cc(Cl)cc(/C=N\Nc2ccccn2)c1O,–,–,25.0,–,–,–
CCOC(=O)C1=C(C)NC(=O)NC1c1ccc(-c2ccc(F)cc2)o1 (configuration not stated),–,–,–,52,–,–
COc1ccc(NC(=O)c2cc(C3CCCCN3C(=O)OCCF)on2)c(C)c1 (configuration not stated),·,·,–,·,·,·
C=CCN(CC=C)S(=O)(=O)c1ccc(NC(=S)NC(=O)c2ccco2)cc1,55,–,–,–,–,–
Cc1nc2ccccc2n1C1CC(=O)N(N(C)C)C1=O (configuration not stated),–,–,–,56.4,–,–
Cc1ccc2c(Cl)cc(Cl)c(OCC(=O)O)c2n1,–,–,–,56.2,–,–
CCCCn1c(O)c(C(CC)=Nc2ccc(OCC)cc2)c(=O)[nH]c1=O,–,–,–,–,54.9,–
c1ccc(Cn2nnc3c(N4CCN(Cc5ccc6c(c5)OCO6)CC4)ncnc32)cc1,–,–,–,51,–,–
SMILES,PfHsp40 yeast,BJeLR viability,Vc quorum ag,DUSP3 inh,MazEF act,3CLpro inhibitor
COc1cc(C)c(Br)cc1S(=O)(=O)NCc1cccs1,–,–,–,54,–,–
CCCn1c(O)c(N=NC(=O)CNC(=O)/C=C/c2ccc(OC)cc2)c2ccccc21,–,–,80,–,–,–
O=C(NCCN1CCOCC1)C1CC(=O)N(c2ccc(F)cc2)C1 (configuration not stated),–,–,–,–,–,–
CNCC(=O)Nc1ccc(Cl)c(C(F)(F)F)c1,–,–,–,–,–,–
C/C(=N\NC(=O)COc1ccccc1-c1ccccc1)c1cccnc1,–,–,–,–,–,–
COc1ccc(-c2cc3nc(C)cc(-c4ccc(OC)cc4)n3n2)cc1,–,–,–,–,–,–
CC(C)(C)C(O)C(Oc1ccc(Cl)cc1)n1cncn1 (configuration not stated),141,–,–,–,–,–
CC(C)c1ccc(O)c(=O)cc1,·,·,–,·,·,·
CC(=O)Nc1cccc(NC(=O)COc2ccc3c(c2)OCO3)c1,–,–,–,–,–,–
CCOc1ccc(S(=O)(=O)N2CCCC(C(=O)NC3CCCC3)C2)cc1 (configuration not stated),–,–,–,–,–,–
COc1ccc(S(=O)(=O)NCc2nc3nc(C)cc(C)n3n2)cc1OC,–,–,–,–,–,–
CCCC(=O)Nc1ccc(C(=O)COC(=O)c2cc(C)oc2C)cc1,–,·,–,·,–,·
Cc1cccc(NS(=O)(=O)c2csc(C(N)=O)c2)c1C,–,–,–,53,–,–
O=C(CO)N/N=C/c1ccc(Cl)cc1,–,–,–,–,–,–
Cc1cccc(-n2[nH]c(C)c(C=Nc3ccc4[nH]c(=O)[nH]c4c3)c2=O)c1,–,–,–,–,154,–
COc1ccc(-c2ccnc(SCC(=O)N3CCN(c4ccccc4)CC3)n2)cc1,104.5,–,–,–,–,–
CCN(CC)S(=O)(=O)c1ccc(N/N=C/c2cc(OC)c(OC)cc2OC)nc1,–,–,–,–,–,–
COc1ccc(Cl)cc1C(=O)Nc1nc(C)cc(C)n1,–,–,–,–,–,–
Cn1c(SCC(=O)Nc2ccccc2F)nnc1-c1cccs1,–,–,–,54,–,–
CSc1cccc(CN2CCC(CCC(=O)NC3CC3)CC2)c1,–,–,–,51.3,–,–
O=[N+]([O-])c1ccc(NN=Cc2ccc3c(c2)OCO3)nc1,–,·,–,·,105.7,·
COc1ccccc1CCNC(=O)c1cccc(NC(=O)CC2SC(N3CCCCC3)=NC2=O)c1 (configuration not stated),–,·,–,·,–,·
CC1CN(C2CCCCC2)C(=S)NC1=O (configuration not stated),–,·,39,·,–,·
Cc1cccc(C(=O)N(Cc2nc3ccccc3c(=O)[nH]2)C2CCCC2)c1,–,–,–,–,–,–
CCc1[nH]nc(C(=O)N2CCCC(C(=O)c3cccc(OC(C)C)c3)C2)c1C (configuration not stated),–,–,–,56,–,–
Cc1onc(-c2ccccc2)c1C(=O)NC(=S)NNC(=O)c1cc(-c2ccc(F)cc2)n[nH]1,234.6,–,–,–,–,–
NC(=O)C(CCc1nc2ccccc2[nH]1)NS(=O)(=O)c1ccccc1 (configuration not stated),·,·,–,·,–,·
